Screening results as filed in PubChem.
Only some compounds are listed: those with a hit (about 1.1% of all), similar ones and a draw of the others.
AGP1 TOR yeast = modulators of TOR pathway AGP1-GFP in S. cerevisiae; 320,000 tested, 0.02% active; GFP response vs DMSO, % at 10 µM; S. cerevisiae AGP1-GFP multiplex flow cytometry, 3 h; GFP as percent of DMSO wells; AID 2066;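 active means GFP response relative to DMSO above a set limit, near screen average plus 3 SD, cut at about 150% in these data; inconclusive means fewer than 70 cells counted for the yeast strain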;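 further: median GFP channel fluorescence of the gated AGP1 strain per well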
LAP4-GFP MLPCN = modulators of TOR pathway LAP4-GFP in S. cerevisiae | S. cerevisiae LAP4-GFP multiplex, flow cytometry GFP, 3 h; median GFP as percent of DMSO wells | GFP response vs DMSO, % at 10 µM | 320,000 tested, 0.34% active | AID 2023;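 active means GFP response vs DMSO above a set limit, about the screen mean plus 3 SD, cut at about 150% in these data; inconclusive means under 70 cell events counted for the yeast strain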
VLA-4 inh = inhibition in a human VLA-4 binding assay; 330,000 tested, 0.2% active; inhibition, % (about 7 µM as worked out from the volumes in the protocol); VLA-4 expressing cells, ligand binding flow cytometry; AID 2557; P13612; in the data active means inhibition above about 50%
Target sequence (P13612 whole entry, looked up): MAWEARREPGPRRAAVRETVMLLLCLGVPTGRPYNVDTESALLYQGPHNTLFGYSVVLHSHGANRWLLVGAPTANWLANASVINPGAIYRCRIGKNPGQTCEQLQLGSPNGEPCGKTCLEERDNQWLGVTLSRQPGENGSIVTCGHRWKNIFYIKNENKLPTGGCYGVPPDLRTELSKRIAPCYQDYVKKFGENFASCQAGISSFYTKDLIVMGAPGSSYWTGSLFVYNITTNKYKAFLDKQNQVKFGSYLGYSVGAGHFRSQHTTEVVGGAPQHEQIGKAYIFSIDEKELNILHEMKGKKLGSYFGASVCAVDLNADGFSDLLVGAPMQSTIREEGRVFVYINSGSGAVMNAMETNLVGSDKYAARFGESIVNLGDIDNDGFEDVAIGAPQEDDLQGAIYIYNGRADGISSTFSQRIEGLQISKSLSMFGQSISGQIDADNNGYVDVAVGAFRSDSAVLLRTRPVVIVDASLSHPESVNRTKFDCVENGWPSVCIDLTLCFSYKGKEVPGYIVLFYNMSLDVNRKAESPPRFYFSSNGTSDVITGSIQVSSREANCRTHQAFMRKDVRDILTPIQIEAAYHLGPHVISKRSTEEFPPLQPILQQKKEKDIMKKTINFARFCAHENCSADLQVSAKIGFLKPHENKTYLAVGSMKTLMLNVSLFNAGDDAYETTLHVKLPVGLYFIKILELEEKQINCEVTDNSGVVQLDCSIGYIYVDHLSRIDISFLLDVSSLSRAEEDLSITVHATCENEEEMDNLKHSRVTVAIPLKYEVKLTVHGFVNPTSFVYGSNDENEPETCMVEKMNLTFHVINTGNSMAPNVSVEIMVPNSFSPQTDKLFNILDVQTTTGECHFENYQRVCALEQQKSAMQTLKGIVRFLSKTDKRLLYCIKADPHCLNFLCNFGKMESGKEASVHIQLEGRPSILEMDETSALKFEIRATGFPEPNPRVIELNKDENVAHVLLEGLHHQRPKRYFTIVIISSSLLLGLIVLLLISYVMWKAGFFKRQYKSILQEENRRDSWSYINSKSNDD
CIT2 TOR yeast = yeast TOR pathway CIT2-GFP modulation | S. cerevisiae CIT2-GFP strain, flow cytometry, 3 h; 100 means same as DMSO wells | AID 2029 | GFP response vs DMSO, % at 10 µM | 320,000 tested, 0.065% active;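 active means GFP response relative to DMSO above a set limit, near the screen mean plus 3 SD, cut at about 150% in these data; inconclusive means Fewer than 70 cells measured for a yeast strain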;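 further: ratio of well median GFP fluorescence to mean of DMSO wells on the plate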
MEP2-GFP yeast = modulators of TOR pathway MEP2-GFP in S. cerevisiae; GFP response vs DMSO, % at 10 µM; S. cerevisiae MEP2-GFP strain, flow cytometry GFP, 3 h; 100% = DMSO control level; 330,000 tested, 0.51% active;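 active means GFP response versus DMSO above a set limit, roughly screen mean plus 3 SD, cut at about 180% in these data; inconclusive means fewer than 70 cells counted for a yeast strain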;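 further: median GFP fluorescence of the barcode-gated MEP2-GFP cells per well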
RPL19A-GFP yeast = alters RPL19A-GFP fluorescence in TOR pathway yeast screen; S. cerevisiae RPL19A-GFP strain, flow cytometry, 3 h; hits give low values; percent response vs DMSO, % at 10 µM; 330,000 tested, 0.3% active;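 active means percent response vs DMSO below 50%; inconclusive means fewer than 70 events counted for the yeast strain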;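 further: median channel GFP fluorescence of the barcoded RPL19A-GFP strain; ratio of sample median GFP to plate DMSO average so 100% = DMSO; lower means less RPL19A-GFP as with rapamycin TOR inhibition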
* marks the source's active call; other numbers are inactive results; i = inactive; ? = inconclusive; · = no result shown; + = active, no number; [ ] = remark or other dose.

SMILES | AGP1 TOR yeast | LAP4-GFP MLPCN | VLA-4 inh | CIT2 TOR yeast | MEP2-GFP yeast | RPL19A-GFP yeast
COc1cccc(NC(=O)C(C#N)Cc2ccncc2)c1 (centres undefined) | 113.7 | 97.8 | 2.6 | 99.8 | 94.0 | 103.8
O=C(NCCCN1CCOCC1)C(=O)N/N=C/c1ccc2c(c1)OCO2 | ? | 105.2 | 9.4 | ? | 298.4*[may fluoresce violet] | 47.4*[may fluoresce violet]
O=C(Nc1c(F)cccc1F)c1ccc(-n2cncn2)nc1 | 25.0 | 67.7 | -1.7 | ? | 232.8*[may fluoresce violet] | 64.5
COc1ccc(C2=Nn3c(nnc3-c3ccccc3OC)SC2)cc1OC1CCOC1 (centres undefined) | 109.3 | 100.2 | 14.8 | 110.6 | 103.5 | 114.3
Brc1ccc2c(c1)OCCOCCOc1cc(Br)ccc1OCCOCCOCCO2 | 105.2 | 219.2* | 13.3 | 90.4 | 111.0 | 77.3
CC1CCN(S(=O)(=O)c2cccc(-c3cn4cc(Cl)ccc4n3)c2)CC1 | 98.2 | 158.3* | 2.5 | 87.1 | 93.2 | 93.3
COc1ccccc1CN1CC(C(=O)NCc2c(F)ccc(C)c2F)CCC1=O (centres undefined) | 91.1 | 99.2 | -117.0 | 91.0 | 106.9 | 95.4
Cn1c(=O)[nH]c(NCCc2ccc(O)cc2)c([N+](=O)[O-])c1=O | 116.1 | 109.5 | -24.9 | 110.9 | 104.4 | 105.8
O=C1OCCN1C(=O)[C@H]1[C@H](c2ccc(F)cc2)C(c2ccc(F)cc2)=NN1c1ccccc1 | 82.8 | 109.3 | 0.2 | 71.4 | 92.5 | 106.2
CCCc1nnc(SCC(=O)N2CCCCC2)n1CC1CCCO1 (centres undefined) | 31.1 | 95.9 | -3.3 | ? | 200.3*[may fluoresce violet] | 65.2
O=C(Nc1ccc(F)cc1F)c1ccc(-n2cncn2)nc1 | 102.1 | 93.1 | -0.3 | 100.4 | 96.3 | 98.1
CC(Cl)C(=O)Nc1c2c(nn1-c1ccccc1)CSC2 (centres undefined) | 104.9 | 96.9 | 4.4 | 94.5 | 84.2 | 94.4
Cc1cccc(CSCc2ccc(C(=O)NC(C)C)o2)c1 | 123.4 | 130.3 | 2.6 | 138.7 | 258.6* | 104.1
NC(=O)C1Cc2ccccc2CN1C(=O)c1nn(Cc2ccccc2)c(=O)c2ccccc12 (centres undefined) | 110.4 | 103.9 | 0.2 | 103.8 | 106.7 | 106.8
COc1ccc(OC)c(NC(=O)c2cccc3c2C(=O)N(C2CCCCC2)C3)c1 | 16.7 | 86.8 | 1.6 | 111.3 | 161.0 | 29.1*
COc1cc(C(=O)OCc2cccc(S(=O)(=O)N3CCOCC3)c2)ccc1OCC(C)C | 94.6 | 94.2 | 12.9 | 95.0 | 99.9 | 97.3
O=C(Nc1c2ccccc2nc2ccccc12)C(Cl)(Cl)Cl | 87.4 | 88.6 | -8.6 | 85.7 | 120.4 | 45.6*
N#CCOc1ccccc1/C=C/c1nc2ccccc2c(=O)[nH]1 | ? | 60.9 | 21.0 | ? | 243.0*[may fluoresce violet] | 24.4*[may fluoresce violet]
O=C(COC(=O)c1cc[n+]([O-])cc1)Nc1ccc(Cl)cc1C(F)(F)F | 110.7 | 106.7 | 7.3 | 103.9 | 103.2 | 100.2
COc1ccc(F)cc1S(=O)(=O)NCCCn1ccnc1 | 85.0 | 89.5 | 2.5 | 91.6 | 108.7 | 102.9
Nc1ccc(CC2SC(=O)NC2=O)cc1 (centres undefined) | ? | 132.1 | 2.3 | ? | 415.7*[may fluoresce violet] | 50.8
CCCCC[C@H](O)/C=C/C1=C(CCCCCCC(=O)O)C(=O)CC1 | 99.1 | 94.9 | 12.4 | 90.7 | 107.1 | 104.6
Cc1nn(Cc2c(Cl)cccc2Cl)c(C)c1C(=O)NCc1ccc(C)n1C | · | 99.5 | 11.2 | ? | 215.9*[may fluoresce violet] | 54.4
COCCN1C(=O)c2ccccc2C(C(=O)NCCN(C)C)C1c1ccc(F)cc1 (centres undefined) | 41.8 | 84.7 | 2.2 | ? | 464.4*[may fluoresce violet] | 51.9
COc1cccc(C(=O)O/N=C(\N)c2ccncc2)c1 | 93.6 | 95.7 | 8.9 | 95.3 | 96.5 | 94.1
SMILES | AGP1 TOR yeast | LAP4-GFP MLPCN | VLA-4 inh | CIT2 TOR yeast | MEP2-GFP yeast | RPL19A-GFP yeast
CCCSc1ccc([C@H]2N[C@@](CC(C)C)(C(=O)OC)[C@H]3C(=O)N(CC)C(=O)[C@@H]23)cc1 | 114.7 | 106.6 | 0.5 | 106.3 | 102.4 | 107.1
COc1cc(C2N(Cc3ccccc3)CCN2Cc2ccccc2)ccc1OC(C)=O | ? | 84.1 | 20.5 | ? | 496.9*[may fluoresce violet] | 42.5*[may fluoresce violet]
CC(=O)N1CCC(=NNC(=O)c2cc3ccccc3cc2O)CC1 | 16.5 | 83.3 | 9.2 | ? | 117.2 | 41.6*[may fluoresce violet]
CCC(Sc1nc(=O)cc(N)n1-c1ccccc1)C(=O)Nc1cc(C)on1 (centres undefined) | 161.7* | 182.7* | 39.2 | 124.8 | 384.8* | 77.5
Cc1ccccc1OCc1nnc(SCCN2CCCC2)n1-c1ccccc1 | ? | 167.8*[may fluoresce violet] | 4.2 | ? | 103.4 | 30.2*[may fluoresce violet]
CC(=O)c1ccc2c(c1)OCCOCCOCCO2 | ? | 97.0 | -0.5 | ? | 574.8*[may fluoresce violet] | 46.7*[may fluoresce violet]
Cc1cccc(OCC(=O)NCCNC(=O)c2ccccn2)c1 | ? | ? | 5.5 | ? | ? | 31.1*[may fluoresce violet]
O=C(Cc1ccccc1)NCCc1ccc(Cl)cc1Cl | 89.7 | 93.5 | 9.5 | 83.5 | 98.2 | 96.5
O=C(C1=C(O)C(=O)N(c2ncccn2)C1c1ccc(F)cc1)c1ccco1 (centres undefined) | · | · | 6.1 | · | 506.2*[may fluoresce violet] | 43.3*[may fluoresce violet]
O=C(O)c1cc(-c2ccc(Cl)cc2)n(-c2ccc(Cl)cc2)n1 | 87.1 | 100.8 | 4.1 | 92.4 | 102.3 | 101.6
CC(C)(C)c1ccc(O)c(/C=N\O)c1 | 24.7 | 113.7 | 0.7 | ? | 452.5*[may fluoresce violet] | 63.3
Cc1ccccc1NC(=O)N1CCNC(=O)C1CC(=O)Nc1cc(Cl)ccc1Cl (centres undefined) | 118.3 | 103.1 | 0.6 | 159.0*[may fluoresce green] | 109.4 | 94.1
CCCc1cc(=O)n(-c2nc3ccccc3s2)[nH]1 | 93.5 | 158.7* | 10.9 | 91.6 | 90.3 | 91.0
O=C(NCCCN1CCOCC1)c1cc2c([nH]c3ccccc32)c(-c2cccc(Br)c2)n1 | 48.0 | 100.0 | 15.2 | ? | 343.6*[may fluoresce violet] | 19.2*[may fluoresce violet]
CCCNC(=O)CN1C(=O)NC(c2ccccc2)(c2ccccc2)C1=O | 105.2 | 98.9 | -14.9 | 102.9 | 102.9 | 102.4
COc1ccc(N(CC(=O)N2CCN(c3cccc(C)c3C)CC2)S(=O)(=O)c2c(C)noc2C)cc1 | 102.3 | 99.7 | -16.8 | 101.4 | 108.1 | 98.2
O=c1c(Cl)c(O)c2cccc3c4ccccc4n1c23 | 95.4 | 105.2 | 1.8 | 80.2 | 96.9 | 96.5
CC(NC(=O)COC(=O)CNC(=O)C1CCCCC1)c1ccccc1 (centres undefined) | 96.5 | 97.1 | 3.0 | 94.6 | 96.3 | 97.4
COc1ccccc1NC(=O)C1CCN(S(=O)(=O)c2cccs2)CC1 | +[may fluoresce green] | +[may fluoresce green] | i | +[may fluoresce green] | +[may fluoresce green] | i
